Source: PubChem BioAssay
An excerpt weighted towards active compounds, which were near 3.9% of everything screened.
HSF1 inh: HSF1 inhibition; NIH3T3-HGL HSE-luciferase, MG132-induced, luminescence 8 h; active compounds read low; activity change, negative = inhibition, % at 7.5 µM (by protocol); 300,000 tested, 0.77% active; AID 2098;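 active = more than half of replicate wells show activity change below -50%, luminescence cut by over half; inconclusive = some wells, but at most half, below -50%; inactive = no replicate well below -50%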;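 also: luciferase reports HSF-1 transcriptional activity via heat shock element; 0% = median of DMSO wells and -100% = zero luminescence signal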
Wnt bcat act: activates Wnt/beta-catenin signaling in a reporter cell assay; 300,000 tested, 1.2% active; AID 743398; activator, plate reader; activation, % at 9.35 µM; in the data active = activation above about 30%, passing the limit was not always enough; inconclusive = no clear call, values can overlap the other calls;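 also: 0% = neutral control wells and 100% = positive control wells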
esBAF inh: blocks esBAF chromatin remodeling in mouse ES cells; reporter increase, % at 12.5 µM; 350,000 tested, 2% active; Bmi1-luciferase knock-in reporter, 24 h; 100% = twice the neutral-well signal; in the data active = activation above about 40%; inconclusive = no clear call, values can overlap the other calls;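 also: 0% = median of the plate's neutral control wells and 100% = double that signal; a rise in the Bmi1 reporter signal indicates esBAF inhibition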
MITF act: activators of MITF-driven TRPM1 promoter activity in SK-MEL-5 cells. 300,000 tested, 0.75% active. activation, % at 12.5 µM. SK-MEL-5 TRPM1-promoter luciferase, 24 h; % of positive control, neutral wells = 0;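 active = mean activation of at least 80% with every replicate also reaching 80%; inconclusive = mean reaches 80% but some replicate falls short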;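 also: 0% = neutral control wells and 100% = parthenolide positive control wells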
HSF1 activator: increases HSF-1 driven luciferase reporter signal; 300,000 tested, 1.7% active; NIH3T3-HGL HSF-1 luciferase reporter, MG132, 8 h; 100% = twice DMSO control signal; activation, % at 9 µM;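 active = mean replicate activation of at least 50% with a set share of replicates each reaching 50%; inconclusive = only one of those two conditions met; inactive = mean below 50% and too few replicates reaching it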;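 also: 0% = median of the neutral control wells and 100% = twice that signal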
* = called active by the depositor; u = inconclusive; x = no result shown.

SMILES	HSF1 inh	Wnt bcat act	esBAF inh	MITF act	HSF1 activator
Cc1ccc(C(=O)Nc2sc3c(c2C(=O)O)CCCC3)o1	6	10	x	10	3
CCC1=NN(C(=O)c2ccc(Br)cc2)C(O)(c2ccccc2)C1 (configuration not stated)	19	-2	4	-8	20
CO[C@H]1CN(C)C(=O)c2cc(NC(=O)Nc3cccc(Cl)c3)ccc2OC[C@@H](C)N(C(=O)Nc2c(C)noc2C)C[C@H]1C	x	x	2	x	x
CN(C(=O)c1ccco1)c1nc(-c2ccc(F)cc2)cs1	36	0	27	80*	83*
Cc1ccc2cc(CCNC(=O)c3ccco3)c(=O)[nH]c2c1	9	x	26	103*	27
Nc1cc2c(cc1Cl)-c1ccccc1C2=NO	x	-3	52*	55	x
O=C(c1ccccc1)c1cnc(Nc2ccc(Cl)c(Cl)c2)s1	7	x	-1	x	9
COc1cccc(OCc2ccc(Cl)cc2)c1C#N	40	14	x	x	61*
Cc1nc2scc(C)n2c(=O)c1S(=O)(=O)N1CCN(c2cccc(C(F)(F)F)c2)CC1	-65*	-2	1	-18	-70
COc1nccnc1NS(=O)(=O)c1ccc(NC(=S)NC(=O)/C=C/c2ccc(F)cc2)cc1	8	-2	x	0	18
Cc1ccc(S(=O)(=O)NN=Cc2cc(Cl)ccc2O)cc1	x	7	19	14	x
C[C@@H]1CN([C@@H](C)CO)C(=O)c2cc(C#Cc3ccccc3)cnc2O[C@H]1CN(C)C(=O)CCN1CCCCC1	x	x	-3	x	x
Cc1nnc(NC(=O)c2ccc(Br)cc2)s1	-1	9	22	94*	37
CCn1cc(SCC(=O)Nc2cc(C)on2)c2ccccc21	-59*	3	-1	2	-65
COC(=O)c1cccc(CN2C(=O)C(C)Sc3cc(Cl)ccc32)c1 (configuration not stated)	x	-2	45*	x	x
O=C(CCl)N=c1sccn1Cc1ccccc1Cl	x	6	x	-24	x
Cc1cc(C)n2nc(-c3ccc(Br)cc3)cc2n1	27	45*	35	x	52*
N/C(=N\OC(=O)Cc1ccccc1)c1ccccn1	3	x	x	7	15
CCCC#Cc1cnc2c(c1)C(=O)N([C@H](C)CO)C[C@@H](C)[C@@H](CN(C)C(=O)Cc1cccnc1)O2	x	x	-3	x	x
CCC1Sc2ccc(S(=O)(=O)Nc3ccc(OC)cc3)cc2NC1=O (configuration not stated)	-56*	-2	5	8	-66
O=C(COC(=O)c1ccccc1-n1cnnn1)c1ccc(F)c(F)c1	-2	5	56*	-4	-7
O=S(=O)(Nc1cc2nc3ccccc3nc2n1Cc1ccccc1)c1ccc(Cl)cc1	78	-1	x	-9	114*
CCOC(=O)C(CN1CCCC1)c1ccccc1 (configuration not stated)	-8	-3	0	2	-10
Cc1cccc(NC(=O)CN2C(=O)N/C(=C\c3ccc(N4CCOCC4)cc3)C2=O)c1	20	9	59*	15	18
Nc1ncnc2c1ncn2C1CCCO1 (configuration not stated)	x	-3	4	11	x
SMILES	HSF1 inh	Wnt bcat act	esBAF inh	MITF act	HSF1 activator
CC(C)NC(=O)N[C@H]1CC[C@@H](CC(=O)NCCCN(C)C)O[C@H]1CO	x	x	1	x	x
COc1ccc(C(=O)NNC(=O)c2cccc3ccccc23)cc1	x	5	54*	40	x
O=C(NCCN1CCN(S(=O)(=O)c2ccc(F)cc2)CC1)C(=O)NCc1ccccc1	6	-1	-2	3	-12
C[C@H]1CN([C@@H](C)CO)C(=O)Cc2cc(NC(=O)CCC(F)(F)F)ccc2O[C@@H]1CN(C)Cc1ccc(-c2ccccc2)cc1	x	x	1	x	x
Cc1ccc(C)c(Cn2nnc3c(=O)[nH]c(C4CCCN(C(=O)c5cccs5)C4)nc32)c1 (configuration not stated)	10	-1	-2	-1	18
Cc1ccnc(NC(=O)CCNC(=O)c2ccccc2Cl)c1	-3	3	46*	20	12
CCC(=O)N1C[C@H](C)[C@@H](OC)CN(C)C(=O)c2cc(NC(=O)Nc3ccc(Cl)cc3)ccc2OC[C@@H]1C	x	x	-1	x	x
Clc1ccc(-c2nnc(-c3ccco3)o2)cc1	x	38*	60*	59	x
[O-][n+]1c2ccccc2c2n1CCN1CCOC21c1ccc(Cl)cc1 (configuration not stated)	x	u	60*	4	x
COCC(=O)N1C[C@@H]2[C@H](c3ccccc31)[C@@H](CO)N2Cc1ccccc1Cl	x	x	2	x	x
Cc1ccc(CN2CCSc3ccc(C(=O)NCc4cccnc4)cc32)cc1	11	-1	x	0	15
c1ccc2oc(-c3ccn[nH]3)cc2c1	9	40*	x	x	21
Clc1ccc(C#Cc2cccnc2)cc1	5	24	67*	109*	23
Cc1cc(C)nc(Nc2n[nH]c(-c3ccccc3Br)n2)n1	8	x	44*	x	-15
C[C@@H]1CN([C@H](C)CO)C(=O)c2cccc(NS(=O)(=O)c3cccs3)c2O[C@@H]1CN(C)C	x	x	-2	x	x
O=C(NCc1cc(F)cc(F)c1)[C@H]1[C@H](CO)[C@H]2Cn3c(cccc3=O)[C@@H]1N2C(=O)Cc1ccccn1	x	x	-4	x	x
Cc1ccc(Nc2nc3ccccc3s2)c(C)c1	11	x	x	28	66*
Cc1cccc(C(=O)Nc2sc3c(c2C#N)CCCCC3)c1	-5	x	-1	89*	-5
CCCN1C[C@@H](C)[C@@H](OC)CN(C)C(=O)c2cc(NC(=O)C3CCC3)ccc2OC[C@@H]1C	x	x	-5	x	x
COCCN(CC(=O)NC1CCCCC1)C(=O)/C=C/C(=O)c1ccc(OC)cc1O	-83*	0	x	-94	-85
CCCN1C[C@H](C)[C@@H](OC)CN(C)C(=O)c2ccc(NC(=O)C3CC3)cc2OC[C@@H]1C	x	x	3	x	x
CCCOC(=O)c1ccc2c(c1)C(=O)N(c1ccccc1)C2=O	-2	x	58*	-4	22
CCOC(=O)c1ccccc1N/C=C/C(=O)c1ccccc1	-11	54*	2	-7	-15
